Reference: PubChem BioAssay AID485364 (National Center for Advancing Translational Sciences (NCATS), 2010)
The whole screen tested about 360,000 compounds, of which about 11,000 (3.1%) were called active. Another 4% or so got no clear call; they are omitted. Calls come from the whole dose curve; as a rule, active = well fitted inhibition curve with a large enough effect; inconclusive = small, poorly fitted or top-dose-only effect; inactive = no such curve, though single readings can be large or run the other way. Shown is part of a subset that was picked to be rich in actives.

The compounds below were run against Schistosoma mansoni thioredoxin glutathione reductase (TGR) (UniProt Q962Y6) (assay: qHTS Assay for the Inhibitors of Schistosoma Mansoni Peroxiredoxins). Conditions: purified TGR, DTNB reduction, TNB absorbance 405 nm; series mostly up to 114 µM; activity change, negative = inhibition: at the top concentration.
Procedure, shortened: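 Kinetic colorimetric format: TGR-catalysed, NADPH-driven DTNB reduction monitored via TNB absorbance. Enzyme dispensed at 20 nM; compound exposure 15 min at room temperature before reaction start.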
% is set by controls: 0 for no effect and ±100 for the full control effect; potency is the fitted concentration of half-maximal effect.
Note: nearly all actives have a fitted effect of over 60% in size.

| Structure (SMILES) | Potency | activity change, negative = inhibition |
| --- | --- | --- |
| CCN(C(=O)Cn1cnc2sc(C)c(S(=O)(=O)N3CCN(c4ncccn4)CC3)c2c1=O)c1ccccc1F | – | 3.71% (inactive) |
| COc1ccc(NC(=O)C2CCN(c3ccc(Sc4ccc(C)cc4)nn3)CC2)c(OC)c1 | – | -1.89% (inactive) |
| CCC(=O)N1CCc2cc(Br)cc(S(=O)(=O)Nc3ccc(C)cc3C)c21 | – | 6.97% (inactive) |
| CC1CCCN(CC(=O)Nc2cc(Cl)ccc2Oc2ccccc2)C1 (configuration not stated) | – | 3.98% (inactive) |
| Cc1sc2ncn(CC(=O)N3CCN(c4ccc(F)cc4)CC3)c(=O)c2c1S(=O)(=O)N1CCN(c2ncccn2)CC1 | – | -0.836% (inactive) |
| O=C(CC(Cc1ccccc1)C(=O)O)NCCc1ccc2c(c1)OCO2 (configuration not stated) | – | -1.4% (inactive) |
| O=C(CSc1nccn1Cc1ccc(F)cc1)NCc1ccccc1 | – | 1.52% (inactive) |
| CCS(=O)(=O)Nc1ccc(C2=NN(S(=O)(=O)c3ccc(F)cc3)C(c3ccco3)C2)cc1 (configuration not stated) | 44.7 µM (active) | – |
| Cc1cc(C)c(NC(=O)CSc2nc3nccnc3c(=O)n2CCc2c[nH]c3ccccc23)c(C)c1 | – | -4.93% (inactive) |
| O=C(CCSCc1ccccc1F)N1CCN(c2ccc(Cl)cc2)CC1 | – | 1.71% (inactive) |
| O=C(Nc1ccccc1)c1nnsc1S(=O)(=O)c1ccc(Cl)cc1 | 0.316 µM (active) | – |
| O=C1C(=O)N(CCCO)C(c2ccccc2)/C1=C(\O)c1ccc(Br)cc1 (configuration not stated) | – | 11.9% (inactive) |
| COCCCn1c(CCC(=O)O)ccc1-c1ccc(F)cc1 | 44.7 µM (active) | – |
| COc1ccc(S(=O)(=O)N2CCC(C(=O)N3CCOCC3)CC2)cc1OC | 79.4 µM (active) | – |
| CCN(CC)c1ccc(NC(=O)CN2CCN(CC(=O)Nc3ccc(Cl)cc3)CC2)cc1 | – | 0.407% (inactive) |
| Cc1nc(-c2ccccc2)sc1C(=O)/C=C/N(C)C | – | -15.3% (inactive) |
| COc1ccc(-c2onc3ccc(C(C)=O)cc23)cc1 | – | -31.4% (inactive) |
| CCc1cnc2c(c1SCC(=O)N1CCC(C)CC1)c(=O)n(C)c(=O)n2C | – | -0.0016% (inactive) |
| CCC(=NCCCO)c1c(O)n(-c2ccc(OC)cc2)c(=O)[nH]c1=O | – | -4.2% (inactive) |

| Structure (SMILES) | Potency | activity change, negative = inhibition |
| --- | --- | --- |
| Cc1ccc2sc(N(CCN(C)C)C(=O)/C=C/c3cccs3)nc2c1C | – | 2.08% (inactive) |
| O=C(NCc1ccco1)c1ccc([N+](=O)[O-])cc1Cl | – | -30.4% (inactive) |
| CC(C)N(Cc1nnc(-c2ccccc2Br)o1)C(=O)c1cc(Cl)nc2ccccc12 | – | -0.676% (inactive) |
| COC(=O)C(NC(C)=O)(Nc1nc2c(s1)CCCC2)C(F)(F)F (configuration not stated) | 50.1 µM (active) | – |
| COC1=C(N2CCOCC2)C(=O)c2ccccc2C1=O | 17.8 µM (active) | – |
| O=c1c2ccccc2n(Cc2cccc(Cl)c2)c(=O)n1Cc1ccccc1 | – | -7.62% (inactive) |
| CCN(C(=O)Cn1c(=O)nc(-c2ccccc2)c2cc(Cl)ccc21)c1cccc(C)c1 | – | 3.12% (inactive) |
| Cc1ccc(S(=O)(=O)NCc2nc3nc(C)cc(C)n3n2)cc1 | – | -1.78% (inactive) |
| CN(C)CCCN(C(=O)c1ccc(S(=O)(=O)N2CCCc3ccccc32)cc1)c1nc2ccc(F)cc2s1 | – | -19.5% (inactive) |
| CN(C)S(=O)(=O)c1ccc(C(=O)N(Cc2cccnc2)c2nc3c(F)cc(F)cc3s2)cc1 | – | 0.57% (inactive) |
| COc1ccc2c(c1OC)C(=O)OC2Nc1nc(-c2ccccc2)cs1 (configuration not stated) | 3.16 µM (active) | – |
| CCCN(C(=O)Cn1cc(S(=O)(=O)N2CCN(c3ccccc3F)CC2)c2ccccc2c1=O)c1cccc(C)c1 | – | -0.645% (inactive) |
| O=C1N[C@@H](Cc2ccccc2)C(=O)N2[C@H]1C[C@]1(Br)c3ccccc3N(S(=O)(=O)c3ccccc3)[C@H]21 | 22.4 µM (active) | – |
| Cc1nc2ccccc2c(-c2ccccc2)c1C(=O)c1ccccc1 | – | -13.7% (inactive) |
| CCCCNc1ccc(-c2nc(-c3ccncc3)no2)cc1[N+](=O)[O-] | – | 2.16% (inactive) |
| O=C(CC1N=C2c3ccccc3N=C(SCc3ccc(F)cc3)N2C1=O)NCc1cccs1 (configuration not stated) | – | -1.39% (inactive) |
| C/C(=C\c1ccccc1)C1NC(=O)c2c(sc3c2CCCC3)N1 (configuration not stated) | – | -10.9% (inactive) |
| N#Cc1c(N)n(CCOC(=O)c2ccc(Cl)cc2)c2nc3ccccc3nc12 | – | 3.75% (inactive) |
| CC(=O)N1CC(C)c2scc(C)[n+]2-c2ccccc21 (configuration not stated) | 1.58 µM (active) | – |

| Structure (SMILES) | Potency | activity change, negative = inhibition |
| --- | --- | --- |
| CCCOc1ccc(CN(CCO)CCO)cc1C(=O)OC | – | -2.83% (inactive) |
| Cc1ccc(NC(=O)C2CCCN2C(=O)OCc2ccccc2)cc1C (configuration not stated) | – | -10.2% (inactive) |
| CN(C)S(=O)(=O)c1cc(NC(=O)CN2C(=O)NC3(CCCc4ccccc43)C2=O)ccc1Cl (configuration not stated) | – | -7.41% (inactive) |
| CN(C)CCOC(=O)C(c1ccccc1)C1(O)CCCC1 (configuration not stated) | – | 8.38% (inactive) |
| Cc1ccc2c(=O)cc(C(=O)Nc3sc4c(c3C(=O)NCc3cccnc3)CCCC4)oc2c1 | – | 5.7% (inactive) |
| C=CS(=O)c1sc(Cl)c(N2CCOCC2)c1[N+](=O)[O-] (configuration not stated) | 0.199 µM (active) | – |
| CC(C)(C)OC(=O)N1CCC(c2c(C(=O)N3CCN(c4cccc(Cl)c4)CC3)cnn2-c2cccc(Cl)c2)CC1 | – | 14.1% (inactive) |
| CC1Cc2cc(S(=O)(=O)CCC(=O)Nc3ccc(F)c(Cl)c3)ccc2N1C(=O)C1CC1 (configuration not stated) | – | 1.79% (inactive) |
| COc1ccc(NS(=O)(=O)c2ccc3oc(SCC(N)=O)nc3c2)cc1 | – | -0.717% (inactive) |
| Cc1ccc(C)c(N2CCN(c3ccc4cc(S(=O)(=O)N5CCC(C)CC5)ccc4n3)CC2)c1 | – | 3.72% (inactive) |
| COc1cc(CN2CCC(n3nccc3NC(=O)CCCc3ccccc3)CC2)ccc1O | 44.7 µM (active) | – |
| CCOc1cnc(-c2c(-c3ccccc3Cl)noc2C)o1 | – | -5.55% (inactive) |
| Cc1cccc(Cn2c(CN3CCC(C(=O)NCc4ccccc4Cl)CC3)cc3ccccc32)c1 | – | 11.6% (inactive) |
| Cc1cccc(NC(=O)c2ccc(COc3ccccc3[N+](=O)[O-])o2)n1 | – | -4.93% (inactive) |
| CCN(CC)P(=O)(/C(Cl)=C\Nc1c(C)n(C)n(-c2ccccc2)c1=O)N(CC)CC | 89.1 µM (active) | – |
| O=C(Nc1ccc2nc(SCC(=O)N3CCCc4ccccc43)sc2c1)c1ccc(F)cc1 | – | -0.299% (inactive) |
| COc1ccccc1OCC(=O)O/N=C(\N)c1ccccn1 | – | 11.4% (inactive) |
| COc1cc2[nH]c(=O)n(Cc3ccc(C(=O)NCc4ccc(C)cc4)cc3)c(=O)c2cc1OC | – | 1.94% (inactive) |
| COC(=O)c1ccc(-c2c(-c3ccccc3)ncc3cc(OC)c(OC)cc23)cc1 | 14.1 µM (active) | – |
